Screening data from PubChem BioAssay.
In the library only some 3.4% were active in any assay of this set; here they are far more common.
PAFAH2 inh = inhibitors of human PAFAH2; recombinant PAFAH2, FP-rhodamine activity probe, fluorescence polarization; AID 492956; Q99487; 340,000 tested, 0.99% active; inhibition, % at 3.39 µM;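 active = inhibition above the mean over all tested compounds plus 3 SD, cut at about 30% in these data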;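 also: inhibitors block probe labeling of enzyme so polarization drops; 0% = enzyme with DMSO and 100% = wells lacking PAFAH2 protein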
PP1 counter = PP1-alpha (human) inhibition in PP5 counter-screen; purified PP1alpha, OMFP fluorescence; inhibition, % at 6.7 µM; 320,000 tested, 0.9% active;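 active = inhibition above the mean inhibition of all tested compounds plus 3 SD, computed separately for each screening campaign, cut at about 15% in these data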
Target sequence (P62136 whole entry, looked up): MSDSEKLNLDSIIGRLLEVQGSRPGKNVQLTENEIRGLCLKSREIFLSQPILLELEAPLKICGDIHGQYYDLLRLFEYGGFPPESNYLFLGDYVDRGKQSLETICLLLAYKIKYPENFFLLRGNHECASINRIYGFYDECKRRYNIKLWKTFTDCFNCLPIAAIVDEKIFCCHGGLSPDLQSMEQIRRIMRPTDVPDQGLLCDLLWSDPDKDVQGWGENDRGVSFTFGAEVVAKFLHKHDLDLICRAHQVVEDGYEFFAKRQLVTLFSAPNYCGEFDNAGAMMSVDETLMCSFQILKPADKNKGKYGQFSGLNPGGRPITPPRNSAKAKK
pPAFAH FP inh = inhibitors of human plasma PAF acetylhydrolase (pPAFAH) | Q13093 | recombinant pPAFAH, FP-rhodamine probe fluorescence polarization | inhibition, % at 3.39 µM | 330,000 tested, 1.5% active | AID 463082;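 active = inhibition above the mean inhibition across the screen plus 3 SD, cut at about 25% in these data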;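 also: inhibitors block binding of the rhodamine activity-based probe so polarization drops; 0% = enzyme with DMSO and 100% = wells lacking pPAFAH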
Target sequence (Q13093 whole entry, looked up): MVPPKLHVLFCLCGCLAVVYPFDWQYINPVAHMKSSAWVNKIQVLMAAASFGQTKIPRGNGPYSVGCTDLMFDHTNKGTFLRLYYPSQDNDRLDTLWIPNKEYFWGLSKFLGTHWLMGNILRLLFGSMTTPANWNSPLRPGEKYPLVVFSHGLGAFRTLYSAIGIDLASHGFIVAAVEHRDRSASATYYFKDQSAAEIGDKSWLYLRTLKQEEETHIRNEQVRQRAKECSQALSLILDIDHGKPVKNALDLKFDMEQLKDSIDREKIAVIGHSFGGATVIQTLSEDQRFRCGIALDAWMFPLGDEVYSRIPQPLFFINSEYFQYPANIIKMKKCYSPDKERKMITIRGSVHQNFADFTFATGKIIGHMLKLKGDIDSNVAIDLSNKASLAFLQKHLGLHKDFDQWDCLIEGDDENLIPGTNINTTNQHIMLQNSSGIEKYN
PAFAH1B2 inh = blocks human PAF acetylhydrolase 1b catalytic subunit 2. P68402. recombinant PAFAH1B2, FP-rhodamine activity probe, fluorescence polarization. inhibition, % at 3.39 µM. 340,000 tested, 1.2% active;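 active = inhibition above the mean of all tested compounds plus 3 SD, cut at about 24% in these data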;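 also: 0% = enzyme with DMSO and 100% = wells lacking PAFAH1B2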
PP5 inh = inhibitors of human protein phosphatase 5 (PP5) | 320,000 tested, 0.18% active | inhibition, % at 6.7 µM | purified PP5c, OMFP substrate fluorescence;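 active = inhibition above the campaign's mean inhibition across all tested compounds plus 3 SD, cut at about 9.5% in these data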;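 also: 0% = DMSO only and 100% = 100 µM cantharidin control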
PAFAH1B3 FP inh = inhibitors of human PAFAH1B3. 340,000 tested, 0.28% active. inhibition, % at 3.39 µM. recombinant PAFAH1B3, FP-rhodamine probe, fluorescence polarization. Q15102;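 active = inhibition above the screen-wide average of all tested compounds plus 3 SD, cut at about 25% in these data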;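 also: 0% = enzyme with DMSO only and 100% = wells lacking PAFAH1B3 protein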
PAFAH2 confirm = PAFAH2 (human) inhibition, confirmed; shares compounds with PAFAH2 inh; recombinant PAFAH2, FP-rhodamine activity probe, fluorescence polarization; inhibition, % at 3.39 µM; 2,300 tested, 65% active;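 active = mean inhibition over three repeats above a set limit taken from the earlier primary screen, cut at about 30% in these data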;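 also: inhibitor blocks binding of rhodamine activity probe so polarization falls; 0% = enzyme with DMSO and 100% = wells lacking PAFAH2 protein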
The depositor's hits bear a star; / = no result shown.

SMILES | PAFAH2 inh | PP1 counter | pPAFAH FP inh | PAFAH1B2 inh | PP5 inh | PAFAH1B3 FP inh | PAFAH2 confirm
CCOC(=O)c1ccc(N2C(=O)C(CC(N)=O)N(CCc3ccc(OC)c(OC)c3)C2=S)cc1 (stereo not drawn) | 6.0 | 3.6 | -4.6 | 2.9 | -2.6 | 4.8 | /
CCOc1ccccc1C(=O)OCC(=O)Nc1ccc(N2CCCCC2)cc1 | 36.2* | 7.3 | 22.1 | 4.3 | -4.6 | -4.5 | 28.1
Cc1ccc(-n2c(C)cc(C=C3C(=O)CC(C)(C)CC3=O)c2C)cc1 | 9.3 | -1.3 | 9.1 | 5.5 | -0.4 | 5.4 | /
Cc1cccc(/C(N)=N/OC(=O)c2ccc3c(c2)OCO3)c1 | 42.0* | -1.9 | -0.3 | 4.4 | -0.5 | 5.9 | 36.3*
COc1cc([N+](=O)[O-])ccc1-c1ccc(/C=C2\C(=O)ON=C2c2ccccc2)o1 | 29.8* | / | / | 7.8 | / | 6.3 | 17.6
CC(C)(C)c1ccc(S(=O)(=O)N2CC(C(=O)O)Oc3ccc(Cl)cc32)cc1 (stereo not drawn) | 34.1* | 9.2 | 6.5 | 21.4 | 3.5 | -2.5 | 18.6
Cc1ccc(C(=O)OCC(=O)NCc2ccco2)cc1C | 58.6* | -2.6 | 5.1 | 3.9 | -0.4 | 4.0 | 34.5*
O=C(COC(=O)c1c[nH]c(=O)[nH]c1=O)Nc1cccc([N+](=O)[O-])c1 | 30.8* | -2.0 | -1.2 | 2.2 | -1.9 | 8.5 | 22.9
c1csc(-c2nnc(Cc3cccc4ccccc34)o2)c1 | 3.6 | -2.1 | 5.0 | 2.0 | 3.5 | 0.7 | /
Cc1cccc(C(=O)Nc2cc(Cl)ccc2-n2cncn2)c1[N+](=O)[O-] | 39.3* | -7.2 | 7.8 | 1.5 | -0.1 | 1.1 | 31.1*
O=C(OCC(=O)N1CCCCC1)c1ccccc1SCC(=O)N1CCCCC1 | 3.4 | -2.8 | 6.3 | 3.1 | 2.6 | 2.8 | /
CN1/C(=C\C(=O)COC(=O)c2ccco2)C(C)(C)c2ccccc21 | 33.3* | -1.2 | -4.6 | 7.8 | 0.3 | 6.9 | 36.9*
CCOc1ccc(C(=O)OCC(=O)NCc2ccccc2)cc1OCC | 72.4* | -1.7 | 0.9 | 2.1 | 0.5 | 9.4 | 65.7*
O=[N+]([O-])c1cc(S(=O)(=O)Nc2ccc(Cl)cc2)ccc1N/N=C/c1ccncc1 | 2.2 | -5.0 | -0.5 | 1.2 | 0.3 | 3.6 | /
O=C(Nc1ccc(OC(=O)c2ccccc2)c(-c2nc3ccccc3s2)c1)c1ccccc1 | -15.3 | -1.3 | 1.0 | -8.1 | 2.3 | -7.7 | /
O=C(COC(=O)c1ccc(Cl)nc1)Nc1cc(S(=O)(=O)N2CCCCC2)ccc1Cl | 38.2* | 1.9 | 2.7 | 0.1 | -0.8 | 6.5 | 13.2
Cc1ccc(CO/N=C/c2c(O)cc(C)oc2=O)cc1 | 36.8* | -3.7 | -0.8 | 21.5 | 3.0 | 4.3 | 11.9
O=C1Nc2ccc(F)cc2C12Nc1ccccc1-c1nnc(SCc3ccccc3F)nc1O2 (stereo not drawn) | 35.1* | 2.5 | 5.2 | 8.9 | 1.8 | 5.7 | 15.0
C/C(=N/OC(=O)c1ccc(C)cc1)c1cccs1 | 69.5* | 0.0 | 15.8 | -3.5 | -1.3 | -1.9 | 51.5*
CCN(CC)Cc1c(O)ccc2c(=O)c(-c3ccccc3Cl)coc12 | 4.0 | 1.6 | 6.4 | 1.8 | 0.3 | -0.6 | /
O=C(COC(=O)c1ccccc1OC(F)F)Nc1ccc(N2CCCCC2)cc1 | 41.7* | -0.4 | 22.5 | 3.0 | 0.1 | 10.2 | 37.0*
Cc1ccccc1C(=O)Nc1ccc2c(C#N)c3nc4ccccc4nc3n2c1 | 5.9 | 3.0 | 15.7 | -2.0 | 3.0 | -8.9 | /
COc1ccccc1/C=N/OC(=O)c1ccc(C)cc1 | 86.6* | -0.4 | 10.8 | 0.9 | 0.2 | -2.1 | 75.3*
COC(=O)c1cc(S(=O)(=O)N2CCC(C)CC2)ccc1F | -9.3 | -1.3 | 0.3 | 19.5 | 0.7 | 5.9 | /
CCOc1ccc(C(CC(=O)O)NC(=O)COc2ccccc2)cc1OC (stereo not drawn) | 1.9 | -1.9 | 4.3 | 1.6 | -1.0 | 6.1 | /
SMILES | PAFAH2 inh | PP1 counter | pPAFAH FP inh | PAFAH1B2 inh | PP5 inh | PAFAH1B3 FP inh | PAFAH2 confirm
COc1ccc(-c2[nH]c(-c3ccc(C)cc3)nc2SCC(=O)NC2CCCC2)cc1 | 5.3 | 0.9 | 14.4 | 6.7 | 1.4 | 5.6 | /
O=C(c1ccccc1)N1CCN(S(=O)(=O)c2ccccc2)CC1 | 4.0 | -2.1 | 3.5 | 5.0 | 2.3 | -0.8 | /
CC(NC(=O)COC(=O)C1CCCCC1)c1ccccc1 (stereo not drawn) | 35.6* | / | 7.8 | 7.8 | / | 9.2 | 21.9
CCOc1ccc(C(=O)OCC(=O)Nc2ccc3c(c2)OCCO3)cc1OC | 74.0* | -0.7 | 0.4 | 8.3 | -1.9 | -2.8 | 82.7*
Cc1ccc(C2(C(F)(F)F)N=C3Sc4cc(C)ccc4N3C(=O)N2)cc1 (stereo not drawn) | / | 2.3 | -2.3 | / | 0.9 | / | /
CCOC(=O)C/C(C)=N/NC(=O)CNc1cccc(Cl)c1C | 72.3* | -1.5 | -2.0 | 3.0 | 1.1 | -1.0 | 63.0*
O=C(CSC(=S)N1CCCCC1)c1ccccc1 | 5.3 | -2.1 | 5.4 | -2.8 | 3.1 | 6.2 | /
CCOc1ncccc1C(=O)OCC(=O)Nc1ccc2c(c1)OCO2 | 31.7* | -1.9 | 21.7 | 3.8 | 3.1 | -0.8 | 35.9*
Cc1ccc(C(=O)c2ccccc2C(=O)OCC(=O)NC(C)(C)C)cc1 | 61.7* | 0.2 | 1.2 | 0.1 | 0.7 | 8.6 | 50.7*
C[C@H](CO)N1C[C@H](C)[C@@H](CN(C)S(=O)(=O)c2ccc(F)cc2)Oc2ccc(NC(=O)Nc3ccc4c(c3)OCO4)cc2C1=O | 3.6 | / | 12.5 | 1.7 | / | 11.8 | /
CCCCC1=NN2C(=N)CC(=O)N=C2S1 | 33.4* | 1.7 | 7.2 | -0.3 | -2.5 | 5.6 | 6.1
C/C(=N/N1CCN(Cc2cccc3ccccc23)CC1)c1ccco1 | -6.3 | 0.2 | 2.7 | 4.2 | 2.3 | -2.8 | /
CCOc1ncccc1C(=O)OCC(=O)c1ccc(Cl)s1 | 44.3* | 2.1 | 8.0 | 3.6 | 3.9 | 7.8 | 17.4
O=C(NC1CCCCC1)C(c1ccncc1)N(Cc1ccc2c(c1)OCO2)C(=O)c1cnsn1 (stereo not drawn) | 33.3* | -2.2 | -1.9 | 6.9 | 2.5 | -0.1 | 17.9
Cc1ccc(NC(=O)COC(=O)c2ccc(Cl)nc2)cc1S(=O)(=O)N1CCCCC1 | 36.1* | 1.3 | 4.6 | -0.8 | 2.3 | -1.2 | 38.4*
CCCOC(=O)c1cc(-c2ccc(C=O)o2)ccc1Cl | -4.3 | -1.3 | 13.5 | 1.1 | 0.1 | 0.8 | /
CN(C)S(=O)(=O)N(CC(=O)N(Cc1ccccc1)Cc1ccccc1)c1ccccc1 | 37.9* | 2.0 | 4.8 | -2.1 | -0.4 | -1.6 | 23.9
COc1cc(/C=C2\C(=O)ON=C2c2ccccc2)cc(Br)c1O | 59.1* | 0.3 | 2.9 | 1.9 | 0.1 | -6.5 | 61.0*
Cc1ccc(NC(=O)c2ccc(OCc3c(C)noc3C)cc2)cc1C | 0.0 | / | -2.4 | 4.4 | / | 6.4 | /
COC(=O)C(C(C)=O)C1=C/C(=N\S(=O)(=O)c2ccc(C)cc2)c2ccccc2C1=O (stereo not drawn) | 4.0 | 6.0 | 2.8 | 1.4 | 5.3 | 1.0 | /
COc1cc(C(=S)N2CCOCC2)cc(OC)c1OS(=O)(=O)c1ccc(Cl)cc1 | 2.1 | -1.1 | 2.3 | 1.6 | 0.3 | 3.0 | /
